Test results taken from the supplement of paper PMC9694430.
Structures can show the parent of a compound that is named as a salt.

tested on: LOC_OS01G63280-cb003; assay: thermal shift delta Tm vs DMSO control; higher = stronger stabilization (binding); settings: 12.5 µM; protein concentration 2 µM
Method in brief: (§1)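 Rice kinase domain constructs were expressed in E. coli, purified, and tested by differential scanning fluorimetry with compound added in DMSO. Each well of a 96-well plate held 19.5 μl of 2 μM kinase in 100 mM potassium phosphate pH 7.5, 150 mM NaCl, 10% glycerol and 5 × SYPRO Orange, and fluorescence was read from 25°C to 95°C at 0.05°C/s. The melting temperature shift is the mean of triplicates, taken against protein with DMSO alone after Boltzmann fitting.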

Compound	thermal shift delta Tm
COc1cc2ncnc(Oc3ccc(CC(=O)Nc4cnn(C(C)C)c4)cc3)c2cc1OC	0.13 °C
CN1C(=O)[C@@H](NC(=O)c2n[nH]c(Cc3ccccc3)n2)COc2ccccc21	0.29 °C
N[C@@H]1CCCN(c2c(/C=C3\SC(=O)NC3=O)cccc2-c2ccccc2)C1	-0.31 °C
Cc1cc(C(C)Nc2ccccc2)c2nc(N3CCOCC3)cc(=O)n2c1 (stereo unspecified)	-0.26 °C
CC#CC(=O)N1CC[C@@H](n2c(=O)n(-c3ccc(Oc4ccccc4)cc3)c3c(N)ncnc32)C1 [ONO-4059 (GS-4059) hydrochloride]	-0.08 °C
COc1cc(OC)c(C=C2C(=O)Nc3ccccc32)c(OC)c1	-0.13 °C
O=C(Nc1cnn2ccc(N3CCC[C@@H]3c3cc(F)ccc3F)nc12)N1CC[C@H](O)C1 [Larotrectinib (LOXO-101) sulfate]	-0.24 °C
C[C@H](NC(=O)/C(C#N)=C/c1cccc(Br)n1)c1ccccc1	-4.67 °C
Nc1nccc(Oc2ccc3c(C(=O)Nc4cccc(C(F)(F)F)c4)cccc3c2)n1	7.54 °C
Oc1cccc(-c2nc(N3CCOCC3)c3oc4ncccc4c3n2)c1	0.94 °C
O=C(c1ccc(Nc2nccc(-c3cc4ccccc4s3)n2)cc1)N1CCC(N2CCCC2)CC1 [IKK-16 (IKK Inhibitor VII)]	2.16 °C
Cc1cc(C(=O)NOCCO)c(Nc2ccc(I)cc2F)n(C)c1=O	0.19 °C
c1nc2c(NC3CCCCC3)nc(Nc3ccc(N4CCOCC4)cc3)nc2[nH]1 [Reversine]	1.53 °C
CC#CC(=O)N1CCC[C@H]1c1nc(-c2ccc(C(=O)Nc3ccccn3)cc2)c2c(N)nccn12 [Acalabrutinib (ACP-196)]	0.05 °C
CN1CCN(c2nc(C3=C(c4c[nH]c5ccccc45)C(=O)NC3=O)c3ccccc3n2)CC1 [Sotrastaurin]	0.55 °C
Cc1ccc(-n2nc(C(C)(C)C)cc2NC(=O)NCc2cc(F)ccc2Oc2ccc3c(cnn3CCO)c2)cc1 [Pexmetinib (ARRY-614)]	6.58 °C
Cc1cc(F)c(Nc2ncnc3cc(OCc4ccccc4)ccc23)cc1O	1.25 °C
C[C@@H]1COC(Nc2ccc3ncnc(Nc4ccc(OCc5nccs5)c(Cl)c4)c3c2)=N1 [Varlitinib]	1.44 °C
CCCCNc1ncc2c(-c3ccc(CN4CCN(C)CC4)cc3)cn([C@H]3CC[C@H](O)CC3)c2n1	0.95 °C

Compound	thermal shift delta Tm
CCC(=O)Nc1cccc(Oc2nc(Nc3ccc(N4CCN(C)CC4)cc3OC)ncc2Cl)c1	0.16 °C
CC(C)(CCCCCC(O)CCCCCC(C)(C)C(=O)O)C(=O)O	-0.01 °C
Cc1c(Cn2c(C)nc3c(C(=O)O)cc(N4CCOCC4)cc32)cccc1C(F)(F)F	-0.3 °C
Cc1ccc(-n2nc(C(C)(C)C)cc2NC(=O)Nc2ccc(OCCN3CCOCC3)c3ccccc23)cc1 [Doramapimod (BIRB 796)]	1.11 °C
O=S(=O)(NCCNC/C=C/c1ccc(Br)cc1)c1cccc2cnccc12	0.58 °C
CN1CCN(c2ccc(-c3ccncc3-c3cc(F)c(O)c(F)c3)cc2)CC1	0.31 °C
C=CC(=O)N[C@H]1CCOC[C@H]1Nc1ncc2cc(-c3c(Cl)c(OC)cc(OC)c3Cl)ccc2n1	-0.43 °C
Cc1cc(Nc2cc(N)ncn2)c(=O)n2c1C(=O)NC21CCCCC1	-0.02 °C
O=C1NC(=O)C(c2ccccc2[N+](=O)[O-])=C1Nc1ccc(O)c(Cl)c1	0.02 °C
Cc1ccccc1CN1C2=NCCN2C(=O)C2=C1CCN(Cc1ccccc1)C2 [TIC10 Analogue]	0.12 °C
CCNC(=O)Nc1ccc(-c2nc3c(c(N4CCOC[C@@H]4C)n2)CCN(C2COC2)C3)cc1	0.65 °C
CC[C@@H]1C(=O)N(C)c2cnc(Nc3ccc(C(=O)NC4CCN(C)CC4)cc3OC)nc2N1C1CCCC1	-0.22 °C
Nc1nc(N)c2nc(-c3cccc(O)c3)c(-c3cccc(O)c3)nc2n1	0.44 °C
CCc1cnn2c(NCc3ccc[n+]([O-])c3)cc(N3CCCC[C@H]3CCO)nc12	0.34 °C
COc1ccc(CC(=O)Nc2nc3c(s2)CCc2ccccc2-3)cc1OC	0.2 °C
CCn1c(N)c(C(=O)NC)c(=O)c2ccc(C#CC(C)(O)COC)nc21 (stereo unspecified)	0.41 °C
Oc1c(F)cc(-c2cnccc2-c2ccc(N3CCOCC3)cc2)cc1F	0.58 °C
CCN(CC)CCNC(=O)c1c(C)[nH]c(/C=C2\C(=O)Nc3ccc(F)cc32)c1C [Sunitinib]	0.49 °C
CC(C)(C#N)c1ccc(N2C(=O)OCc3cnc4ccc(-c5cnc6ccccc6c5)cc4c32)cc1	0.63 °C

tested on: LOC_OS01G67340-cb003; assay: as above; settings: 12.5 µM; protein concentration 2 µM
Method in brief: as §1

Compound	thermal shift delta Tm
COc1cc2ncnc(Oc3ccc(CC(=O)Nc4cnn(C(C)C)c4)cc3)c2cc1OC	-0.21 °C
CN1C(=O)[C@@H](NC(=O)c2n[nH]c(Cc3ccccc3)n2)COc2ccccc21	0.17 °C
N[C@@H]1CCCN(c2c(/C=C3\SC(=O)NC3=O)cccc2-c2ccccc2)C1	-0.25 °C
Cc1cc(C(C)Nc2ccccc2)c2nc(N3CCOCC3)cc(=O)n2c1 (stereo unspecified)	-0.69 °C
CC#CC(=O)N1CC[C@@H](n2c(=O)n(-c3ccc(Oc4ccccc4)cc3)c3c(N)ncnc32)C1 [ONO-4059 (GS-4059) hydrochloride]	0.27 °C
COc1cc(OC)c(C=C2C(=O)Nc3ccccc32)c(OC)c1	0.36 °C
O=C(Nc1cnn2ccc(N3CCC[C@@H]3c3cc(F)ccc3F)nc12)N1CC[C@H](O)C1 [Larotrectinib (LOXO-101) sulfate]	0.23 °C
C[C@H](NC(=O)/C(C#N)=C/c1cccc(Br)n1)c1ccccc1	-1.18 °C
Nc1nccc(Oc2ccc3c(C(=O)Nc4cccc(C(F)(F)F)c4)cccc3c2)n1	0.91 °C
Oc1cccc(-c2nc(N3CCOCC3)c3oc4ncccc4c3n2)c1	0.14 °C
O=C(c1ccc(Nc2nccc(-c3cc4ccccc4s3)n2)cc1)N1CCC(N2CCCC2)CC1 [IKK-16 (IKK Inhibitor VII)]	3.52 °C
Cc1cc(C(=O)NOCCO)c(Nc2ccc(I)cc2F)n(C)c1=O	-0.42 °C
c1nc2c(NC3CCCCC3)nc(Nc3ccc(N4CCOCC4)cc3)nc2[nH]1 [Reversine]	3.68 °C
CC#CC(=O)N1CCC[C@H]1c1nc(-c2ccc(C(=O)Nc3ccccn3)cc2)c2c(N)nccn12 [Acalabrutinib (ACP-196)]	0.39 °C
CN1CCN(c2nc(C3=C(c4c[nH]c5ccccc45)C(=O)NC3=O)c3ccccc3n2)CC1 [Sotrastaurin]	0.35 °C
Cc1ccc(-n2nc(C(C)(C)C)cc2NC(=O)NCc2cc(F)ccc2Oc2ccc3c(cnn3CCO)c2)cc1 [Pexmetinib (ARRY-614)]	0.87 °C
Cc1cc(F)c(Nc2ncnc3cc(OCc4ccccc4)ccc23)cc1O	0.41 °C
C[C@@H]1COC(Nc2ccc3ncnc(Nc4ccc(OCc5nccs5)c(Cl)c4)c3c2)=N1 [Varlitinib]	0.64 °C
CCCCNc1ncc2c(-c3ccc(CN4CCN(C)CC4)cc3)cn([C@H]3CC[C@H](O)CC3)c2n1	10.1 °C

Compound	thermal shift delta Tm
CCC(=O)Nc1cccc(Oc2nc(Nc3ccc(N4CCN(C)CC4)cc3OC)ncc2Cl)c1	0.44 °C
CC(C)(CCCCCC(O)CCCCCC(C)(C)C(=O)O)C(=O)O	0.52 °C
Cc1c(Cn2c(C)nc3c(C(=O)O)cc(N4CCOCC4)cc32)cccc1C(F)(F)F	0.23 °C
Cc1ccc(-n2nc(C(C)(C)C)cc2NC(=O)Nc2ccc(OCCN3CCOCC3)c3ccccc23)cc1 [Doramapimod (BIRB 796)]	0.16 °C
O=S(=O)(NCCNC/C=C/c1ccc(Br)cc1)c1cccc2cnccc12	-0.25 °C
CN1CCN(c2ccc(-c3ccncc3-c3cc(F)c(O)c(F)c3)cc2)CC1	0.24 °C
C=CC(=O)N[C@H]1CCOC[C@H]1Nc1ncc2cc(-c3c(Cl)c(OC)cc(OC)c3Cl)ccc2n1	-0.17 °C
Cc1cc(Nc2cc(N)ncn2)c(=O)n2c1C(=O)NC21CCCCC1	0.19 °C
O=C1NC(=O)C(c2ccccc2[N+](=O)[O-])=C1Nc1ccc(O)c(Cl)c1	0.79 °C
Cc1ccccc1CN1C2=NCCN2C(=O)C2=C1CCN(Cc1ccccc1)C2 [TIC10 Analogue]	-0.3 °C
CCNC(=O)Nc1ccc(-c2nc3c(c(N4CCOC[C@@H]4C)n2)CCN(C2COC2)C3)cc1	0.16 °C
CC[C@@H]1C(=O)N(C)c2cnc(Nc3ccc(C(=O)NC4CCN(C)CC4)cc3OC)nc2N1C1CCCC1	-0.4 °C
Nc1nc(N)c2nc(-c3cccc(O)c3)c(-c3cccc(O)c3)nc2n1	-0.24 °C
CCc1cnn2c(NCc3ccc[n+]([O-])c3)cc(N3CCCC[C@H]3CCO)nc12	-0.24 °C
COc1ccc(CC(=O)Nc2nc3c(s2)CCc2ccccc2-3)cc1OC	1.18 °C
CCn1c(N)c(C(=O)NC)c(=O)c2ccc(C#CC(C)(O)COC)nc21 (stereo unspecified)	0.38 °C
Oc1c(F)cc(-c2cnccc2-c2ccc(N3CCOCC3)cc2)cc1F	0.1 °C
CCN(CC)CCNC(=O)c1c(C)[nH]c(/C=C2\C(=O)Nc3ccc(F)cc32)c1C [Sunitinib]	4.15 °C
CC(C)(C#N)c1ccc(N2C(=O)OCc3cnc4ccc(-c5cnc6ccccc6c5)cc4c32)cc1	0.63 °C
